These results are taken from article PMC5349851, “Combinatorial bZIP dimers display complex DNA-binding specificity landscapes”.

Among the targets are ATF3;CEBPA (Homo sapiens;Homo sapiens, UniProt P18847;P49715 77-150;273-345, |); JUN;CEBPG (Homo sapiens;Homo sapiens, UniProt P05412;P53567 243-316;52-130, |); JUN;CEBPA (Homo sapiens;Homo sapiens, UniProt P05412;P49715 243-316;273-345, |); BATF3;CEBPA (Homo sapiens;Homo sapiens, UniProt Q9NR55;P49715 26-99;273-345, |); JUNB;CEBPA (Homo sapiens;Homo sapiens, UniProt P17275;P49715 259-332;273-345, |).

What all share (assay): SELEX-seq (CSI, HT-SELEX, round 3); SELEX-seq: 1x PBS (10 mM phosphate, 137 mM NaCl, 2.7 mM KCl) pH 7.6, 2.5 mM DTT, 50 ng/ul poly dI-dC, 0.1% BSA, 50 nM biotinylated bZIP (1:3 with partner for heterodimers), 100 nM library, room temperature, 1 h, 3 rounds; high values mean tight binding
What all share (conditions): protein: recombinant;recombinant; copies: 1;1; dsDNA, one strand shown

A further test deals with T1, ATF3;CEBPG (Homo sapiens;Homo sapiens, UniProt P18847;P53567 77-150;52-130, |).
T1 sequence 1: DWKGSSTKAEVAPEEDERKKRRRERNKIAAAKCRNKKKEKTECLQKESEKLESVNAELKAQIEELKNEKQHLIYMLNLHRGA
T1 sequence 2: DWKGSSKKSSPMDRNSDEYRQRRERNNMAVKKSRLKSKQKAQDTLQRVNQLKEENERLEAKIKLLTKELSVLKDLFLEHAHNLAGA

The next test concerns the target T2, BATF3;CEBPG (Homo sapiens;Homo sapiens, UniProt Q9NR55;P53567 26-99;52-130, |).
T2 sequence 1: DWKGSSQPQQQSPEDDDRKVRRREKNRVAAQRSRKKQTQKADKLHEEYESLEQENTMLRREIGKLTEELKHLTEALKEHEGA
T2 sequence 2: T1 sequence 2

In the next test the target is T3, ATF3;ATF3 (Homo sapiens;Homo sapiens, UniProt P18847;P18847 77-150;77-150, |).
T3 sequence 1: T1 sequence 1
T3 sequence 2: T1 sequence 1

The target of a further test is T4, BATF;CEBPG (Homo sapiens;Homo sapiens, UniProt Q16520;P53567 17-90;52-130, |).
T4 sequence 1: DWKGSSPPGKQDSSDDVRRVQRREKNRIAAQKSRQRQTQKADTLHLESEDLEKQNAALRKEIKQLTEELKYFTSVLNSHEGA
T4 sequence 2: T1 sequence 2

In the next test the target is T5, FOSL1;CEBPG (Homo sapiens;Homo sapiens, UniProt P15407;P53567 96-169;52-130, |).
T5 sequence 1: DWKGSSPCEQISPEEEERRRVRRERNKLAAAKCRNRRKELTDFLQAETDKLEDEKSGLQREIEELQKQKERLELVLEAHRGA
T5 sequence 2: T1 sequence 2

Chain of JUNB;CEBPA (P17275 other isoform, or with tags, fused parts or gaps |, chain 1 of 2): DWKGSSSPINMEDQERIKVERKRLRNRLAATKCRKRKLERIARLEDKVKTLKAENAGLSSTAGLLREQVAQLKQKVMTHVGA
Chain of JUNB;CEBPA (P49715 other isoform, or with tags, fused parts or gaps |, chain 2 of 2): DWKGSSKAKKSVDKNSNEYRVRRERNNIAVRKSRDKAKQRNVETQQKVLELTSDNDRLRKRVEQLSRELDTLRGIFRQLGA
Chain of JUN;CEBPA (P05412 other isoform, or with tags, fused parts or gaps |, chain 1 of 2): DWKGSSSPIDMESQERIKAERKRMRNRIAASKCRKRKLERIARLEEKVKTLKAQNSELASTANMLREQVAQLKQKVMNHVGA
Chain of JUN;CEBPA (P49715 other isoform, or with tags, fused parts or gaps |, chain 2 of 2): as the sequence (P49715 other isoform, or with tags, fused parts or gaps |, chain 2 of 2) above
Chain of BATF3;CEBPA (P49715 other isoform, or with tags, fused parts or gaps |): as the sequence (P49715 other isoform, or with tags, fused parts or gaps |, chain 2 of 2) above

For ATGACGTCAT, the binding signal in the test with ATF3;CEBPG is 0.268 relative CSI intensity (max = 1); in the test with ATF3;CEBPA it was 1 relative CSI intensity (max = 1); with JUN;CEBPG, 0.705 relative CSI intensity (max = 1); with JUN;CEBPA, 1 relative CSI intensity (max = 1); with BATF3;CEBPG, 0.108 relative CSI intensity (max = 1); in the test with BATF3;CEBPA it was 0.0986 relative CSI intensity (max = 1). Further, the binding signal is 1 relative CSI intensity (max = 1) with ATF3;ATF3, 0.0515 relative CSI intensity (max = 1) with JUNB;CEBPA, 0.12 relative CSI intensity (max = 1) with BATF;CEBPG and 0.43 relative CSI intensity (max = 1) with FOSL1;CEBPG.
For the sequence CCTGACGTCA, the binding signal in the test with ATF3;CEBPG is 0.0196 relative CSI intensity (max = 1); in the test with ATF3;CEBPA, 0.18 relative CSI intensity (max = 1); with JUN;CEBPA it was 0.00973 relative CSI intensity (max = 1); with BATF3;CEBPG, 0.00277 relative CSI intensity (max = 1); in the test with BATF3;CEBPA, 0.00253 relative CSI intensity (max = 1); with ATF3;ATF3, 0.0945 relative CSI intensity (max = 1). In addition, the binding signal in the test with JUNB;CEBPA is 0.00467 relative CSI intensity (max = 1); in the test with BATF;CEBPG it was 0.0162 relative CSI intensity (max = 1).
On to ATGACGGAAT, for which the binding signal was 0.0128 relative CSI intensity (max = 1) with ATF3;CEBPG; 0.105 relative CSI intensity (max = 1) with ATF3;CEBPA; 0.0184 relative CSI intensity (max = 1) in the test with JUN;CEBPG; 0.00425 relative CSI intensity (max = 1) with JUN;CEBPA; 0.00179 relative CSI intensity (max = 1) with BATF3;CEBPG; 0.00639 relative CSI intensity (max = 1) with ATF3;ATF3. Further, the binding signal was 0.00413 relative CSI intensity (max = 1) with JUNB;CEBPA and 0.00661 relative CSI intensity (max = 1) in the test with BATF;CEBPG.
Regarding ATGACGCAAT, the binding signal with ATF3;CEBPG was 1 relative CSI intensity (max = 1); in the test with ATF3;CEBPA, 0.754 relative CSI intensity (max = 1); with JUN;CEBPG it was 1 relative CSI intensity (max = 1); in the test with JUN;CEBPA, 0.7 relative CSI intensity (max = 1); in the test with BATF3;CEBPG, 0.954 relative CSI intensity (max = 1); with BATF3;CEBPA, 0.595 relative CSI intensity (max = 1). Also, the binding signal with ATF3;ATF3 was 0.0322 relative CSI intensity (max = 1); in the test with JUNB;CEBPA, 1 relative CSI intensity (max = 1); with BATF;CEBPG it was 0.678 relative CSI intensity (max = 1); with FOSL1;CEBPG it was 1 relative CSI intensity (max = 1).
For the sequence ATGATGCAAT, the binding signal with ATF3;CEBPG is 0.538 relative CSI intensity (max = 1); in the test with ATF3;CEBPA it was 0.655 relative CSI intensity (max = 1); with JUN;CEBPG it was 0.445 relative CSI intensity (max = 1); in the test with JUN;CEBPA, 0.679 relative CSI intensity (max = 1); with BATF3;CEBPG, 0.78 relative CSI intensity (max = 1); with BATF3;CEBPA, 0.725 relative CSI intensity (max = 1). Besides, the binding signal in the test with ATF3;ATF3 was 0.00513 relative CSI intensity (max = 1); with JUNB;CEBPA it was 0.927 relative CSI intensity (max = 1); in the test with BATF;CEBPG, 0.553 relative CSI intensity (max = 1); in the test with FOSL1;CEBPG, 0.498 relative CSI intensity (max = 1).
Consider ATGACGTAAT, for which the binding signal is 0.53 relative CSI intensity (max = 1) with ATF3;CEBPG; 0.606 relative CSI intensity (max = 1) with ATF3;CEBPA; 0.246 relative CSI intensity (max = 1) with JUN;CEBPG; 0.286 relative CSI intensity (max = 1) with JUN;CEBPA; 0.306 relative CSI intensity (max = 1) with BATF3;CEBPG; 0.226 relative CSI intensity (max = 1) in the test with BATF3;CEBPA. In addition, the binding signal with ATF3;ATF3 was 0.196 relative CSI intensity (max = 1); with JUNB;CEBPA, 0.144 relative CSI intensity (max = 1); with BATF;CEBPG, 0.22 relative CSI intensity (max = 1); with FOSL1;CEBPG, 0.318 relative CSI intensity (max = 1).
